HCV inh = blocks hepatitis C virus | Huh7.5.1 HCVcc-Cre infection, luciferase reporter, 44 h | Potency, µM (top dose mostly 41.8 µM), for the others: at the highest dose activity change, negative = inhibition, hits mostly inhibitors | 3.4% of 340,000 active | AID 651820; further: potency means the concentration at half of the fitted maximal effect
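Cells (1,000/well) were plated 4 h before compound, then infected with HCVcc-Cre virus (~0.5 moi). After 44 h further culture, infection was read as luciferase luminescence following a 15 min substrate incubation at room temperature.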
Sm TGR inh = S. mansoni TGR enzyme inhibition; 3% of 360,000 active; purified TGR, DTNB reduction, TNB absorbance 405 nm; Q962Y6; Potency, µM (series often up to 114 µM), for inactives: at the highest dose activity change, negative = inhibition, usual class: inhibitors; further: potency means the concentration at half of the fitted maximal effect; nearly all actives have a fitted effect of over 60% in size
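First, TGR (20 nM dispensed) and NADPH were mixed with compound. Second, a 15 min room-temperature incubation followed. Third, further NADPH and then DTNB were added to start the reaction. Finally, TNB absorbance was monitored kinetically.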
HCMV antiviral = human cytomegalovirus inhibition. HFF cells, HCMV-luciferase reporter, 72 h; hits give low values. activity change, negative = inhibition, % at 57.5 µM. 4.5% of 410,000 active. AID 1259415; in the data active means activity change below about -60%; inconclusive means no clear call, values can overlap the other calls; inactive means above about -39%
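Two-dose cell screen: HFF monolayers treated with compounds and infected with luciferase-expressing HCMV at 1 PFU/cell, 72 h at 37C, then lysed for luciferase measurement.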
FMDV inh = antivirals against foot and mouth disease virus | FMDV antiviral cell-based qHTS | Potency, µM (doses to about 57.9 µM), for inactives: at the top dose activity change, negative = inhibition, usual class: inhibitors | 1.2% of 410,000 active | AID 1159524; calls by dose curve; tested in HEK293T cells; further: read-out not given here; potency means the concentration at half of the fitted maximal effect; nearly all actives have a fitted effect of over 45% in size
Vaccinia Venus = inhibitors of vaccinia virus (Venus reporter). Vaccinia virus Venus reporter expression, fluorescence. Potency, µM (series often up to 36.5 µM), inactives show at the highest dose activity change, negative = inhibition, most hits filed as inhibitors. 0.46% of 330,000 active; calls by dose curve; tested in A549 cells; further: potency means the concentration at half of the fitted maximal effect; nearly all actives have a fitted effect of over 30% in size
Vaccinia mCherry = vaccinia inhibition (mCherry reporter); Vaccinia virus mCherry reporter infection, fluorescence; Potency, µM (doses to about 36.5 µM), for the others: at the top dose activity change, negative = inhibition, actives largely listed as inhibitors; 0.63% of 310,000 active; calls by dose curve; tested in A549 cells; further: potency means the concentration at half of the fitted maximal effect; nearly all actives have a fitted effect of over 35% in size
The depositor's hits bear a star; ! = a repeat was not active. Most compounds without a hit are left out; they make up all but 9.3% or so of the library. Unless noted, the call rests on the fitted dose curve; in most records, active means well fitted curve in the direction sought with a large enough effect; inconclusive means small, poorly fitted or top-dose-only effect, or another doubt; inactive means no such curve, though single readings can be large; an effect the other way counts as inactive or inconclusive. On the % scale 0 is the no-effect control and ±100 the full control effect.

Screening CC1CCCC(NC(=O)Cn2cc([N+](=O)[O-])ccc2=O)C1C (configuration not stated) returned HCV inh 20%, Sm TGR inh 0%, HCMV antiviral -3 and FMDV inh -5%.
CC(=O)c1ccc(Oc2nc(-c3cccnc3)nc3ccccc23)cc1 was read as HCV inh 11µM*, Sm TGR inh -33%, HCMV antiviral -14, FMDV inh -12%, Vaccinia Venus -5% and Vaccinia mCherry -3%.
Screening Cc1ccc(CSC2=NCCN2C(=O)c2ccco2)cc1 returned HCV inh 0%, Sm TGR inh 5%, HCMV antiviral 1, FMDV inh 3%, Vaccinia Venus 3% and Vaccinia mCherry 46%.
Screening CC(=O)n1cc([C@@H]2C=C(C(=O)N3CCN(Cc4ccccc4)CC3)O[C@H](OCc3ccc(CO)cc3)C2)c2ccccc21 returned HCV inh inconclusive, Sm TGR inh 25µM*, HCMV antiviral -74*, FMDV inh inconclusive, Vaccinia Venus inconclusive and Vaccinia mCherry -22%.
For O=C(NC1C2CCCC1CN(C1CC1)C2)c1ccc(Cl)cc1 (configuration not stated) the results were HCV inh inconclusive, Sm TGR inh 80%, HCMV antiviral -64* and FMDV inh inconclusive.
For O=C1/C(=C/c2ccccc2F)SC(=S)N1CCC(=O)N1CCCCC1CCO (configuration not stated) the results were HCV inh inconclusive, Sm TGR inh -6%, HCMV antiviral -84*, FMDV inh -13%, Vaccinia Venus -26% and Vaccinia mCherry inconclusive.
For C[C@H](CO)N1C[C@H](C)[C@@H](CN(C)Cc2ccc(Oc3ccccc3)cc2)Oc2c(NC(=O)c3ccncc3)cccc2C1=O the results were HCV inh inconclusive, HCMV antiviral -10, FMDV inh 24%, Vaccinia Venus inconclusive and Vaccinia mCherry inactive.
CC1(C)Cc2c(sc3nc4n(-c5ccccc5)c(=O)c(CCC(=O)O)nn4c(=O)c23)CO1 was read as HCV inh 3%, Sm TGR inh 2%, HCMV antiviral -2, FMDV inh -11%, Vaccinia Venus -13% and Vaccinia mCherry -27%.
CCCCNC(=O)COCc1cc(-c2ccc3c(c2)OCO3)on1 was read as HCV inh -11%, Sm TGR inh -12%, HCMV antiviral 50, FMDV inh 13%, Vaccinia Venus 3% and Vaccinia mCherry 4%.
CCOCCCn1c(=S)[nH]c2cc(C(=O)NCCN(CC)CC)ccc2c1=O was read as HCV inh 13µM*, Sm TGR inh 5%, HCMV antiviral 37 and FMDV inh -13%.
Screening Cc1ccc(CN(C)C(=O)c2cccc(S(=O)(=O)N3CCN(Cc4ccccc4)CC3)c2)o1 returned HCV inh -15%, Sm TGR inh inconclusive, HCMV antiviral -5, FMDV inh inconclusive, Vaccinia Venus -11% and Vaccinia mCherry inactive.
For O=C(N/N=C\c1ccc([N+](=O)[O-])s1)c1cncc(Br)c1 the results were HCV inh 10µM*, Sm TGR inh -24%, HCMV antiviral -100* and FMDV inh inconclusive.
For Cc1cc(C)cc(NC(=O)/C=C/c2ccc([N+](=O)[O-])s2)c1 the results were HCV inh inconclusive, Sm TGR inh 0%, HCMV antiviral -92*, FMDV inh -28%, Vaccinia Venus -6% and Vaccinia mCherry -30%.
CC(=O)c1cccc(-c2ccnc3c2CC(C(=O)Nc2ccc(C(C)C)cc2)O3)c1 (configuration not stated) was read as HCMV antiviral -82*, FMDV inh -14%, Vaccinia Venus 5% and Vaccinia mCherry 46%.
For NC(=O)c1cc2c3ccccc3ccn2c1-c1ccccc1 the results were HCV inh 4%, Sm TGR inh -15%, HCMV antiviral -99* and FMDV inh 29%.
Screening CCOc1ccc(NC(=O)c2cc(S(=O)(=O)N3CCCCC3)c[nH]2)cc1 returned HCV inh inconclusive, Sm TGR inh -25%, HCMV antiviral -65*!, FMDV inh 18%, Vaccinia Venus -9% and Vaccinia mCherry inconclusive.
`CN1CCN(S(=O)(=O)c2ccc(NC(=O)c3ccccc3Cl)cc2)CC1` gave HCV inh 13%, Sm TGR inh -27%, HCMV antiviral 49, FMDV inh 3%, Vaccinia Venus -13% and Vaccinia mCherry inactive.
For Nc1ccc2nc(-c3cc(Cl)c(N)c(Cl)c3)[nH]c2c1 the results were HCV inh 11µM*, Sm TGR inh -1%, HCMV antiviral 152 and FMDV inh 35%.
`COc1ccc(NS(=O)(=O)c2cc(NC(=O)c3ccc(C)o3)ccc2N2CCCCC2)cc1` gave HCV inh inconclusive, Sm TGR inh -2%, HCMV antiviral -90*, FMDV inh 67%, Vaccinia Venus -27% and Vaccinia mCherry -8%.
For COc1ccc(NC(=O)C2Cc3c(-c4cccc(F)c4)ccnc3O2)cc1 (configuration not stated) the results were HCMV antiviral -81*, FMDV inh -15%, Vaccinia Venus -14% and Vaccinia mCherry -24%.
For CCC(C)C(=O)OC1CCC=C2C=CC(C)C(CCC3CC(O)CC(=O)O3)C21 (configuration not stated) the results were HCV inh 5%, HCMV antiviral -97*, FMDV inh -19%, Vaccinia Venus -16% and Vaccinia mCherry -21%.
`CCOC(=O)C1CCCN(Cc2c(F)cccc2Cl)C1` (configuration not stated) gave HCV inh 24%, Sm TGR inh 3%, HCMV antiviral -75* and FMDV inh -8%.
CCc1ccc(CN(C)C(=O)CCc2nnc(CCc3cccc(OC)c3)o2)nc1 was read as HCV inh -25%, Sm TGR inh -12%, HCMV antiviral -32 and FMDV inh -10%.
Cn1ccc2c(/C=C/c3ccc(F)cc3)cc3c(c21)C1CCC3C1 (configuration not stated) was read as HCMV antiviral -67*, FMDV inh -11%, Vaccinia Venus 1% and Vaccinia mCherry inactive.
Screening COc1ccc(C2NCCc3c2[nH]c2ccccc32)cc1COc1ccc(F)cc1 (configuration not stated) returned HCV inh 10µM*, Sm TGR inh -4%, HCMV antiviral -98* and FMDV inh inconclusive.
Screening CSc1nc(C)cc(C)c1C(N)=O returned HCV inh 1%, Sm TGR inh -13%, HCMV antiviral -8, FMDV inh 5%, Vaccinia Venus 1% and Vaccinia mCherry -11%.
`O=C(c1nn2c(C(F)(F)F)cc(-c3ccccc3)nc2c1Cl)N1CCN2CCCC2C1` (configuration not stated) gave HCV inh 11µM*, Sm TGR inh -28%, HCMV antiviral -61*, FMDV inh -2%, Vaccinia Venus -28% and Vaccinia mCherry inconclusive.
